Inconclusive results are not listed. The source made the active and inactive calls. Calls follow the shape of the dose curve; as a rule, active = well fitted inhibition curve with a large enough effect; inconclusive = small, poorly fitted or top-dose-only effect; inactive = no such curve, though single readings can be large or run the other way.

Chain of Polyunsaturated fatty acid lipoxygenase ALOX15B (Homo sapiens) (O15296 whole entry, looked up): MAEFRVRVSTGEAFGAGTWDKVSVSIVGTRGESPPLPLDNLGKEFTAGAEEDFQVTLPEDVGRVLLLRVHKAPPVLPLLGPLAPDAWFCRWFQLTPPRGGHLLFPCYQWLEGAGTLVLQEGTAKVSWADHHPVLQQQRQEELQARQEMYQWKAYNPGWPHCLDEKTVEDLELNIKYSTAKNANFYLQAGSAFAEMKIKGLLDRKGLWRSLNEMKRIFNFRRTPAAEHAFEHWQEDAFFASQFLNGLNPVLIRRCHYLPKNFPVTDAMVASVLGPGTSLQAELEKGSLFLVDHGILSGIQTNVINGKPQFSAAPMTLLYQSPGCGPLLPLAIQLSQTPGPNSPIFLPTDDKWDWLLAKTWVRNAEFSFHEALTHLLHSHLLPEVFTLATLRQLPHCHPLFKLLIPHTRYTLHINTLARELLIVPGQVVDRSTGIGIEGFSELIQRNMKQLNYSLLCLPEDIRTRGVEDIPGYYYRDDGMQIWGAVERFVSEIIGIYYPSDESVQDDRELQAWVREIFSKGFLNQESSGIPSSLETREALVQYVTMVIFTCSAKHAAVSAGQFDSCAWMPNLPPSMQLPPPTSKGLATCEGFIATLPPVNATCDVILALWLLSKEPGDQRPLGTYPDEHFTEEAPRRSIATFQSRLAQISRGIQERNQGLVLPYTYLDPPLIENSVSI

The assay has as its target Polyunsaturated fatty acid lipoxygenase ALOX15B (Homo sapiens) (UniProt O15296). Briefly: Confirmation qHTS Assay for Inhibitors of 15-hLO-2 (15-human lipoxygenase 2). The following applies: purified 15hLO-2, xylenol orange hydroperoxide absorbance; series mostly up to 57.1 µM; activity change, negative = inhibition: at the top concentration. On the procedure: Human lipoxygenase 15hLO-2 is a member of the closely related lipoxygenase family of enzymes which catalyze the site-specific oxidation of arachidonic acid to various hormone precursor molecules and as such is a candidate for drug development in a variety of disease areas, such as cancer and inflammation. Inhibition of 15hLO-2 activity was screened by utilizing arachidonic acid as a substrate. The extent of hydroperoxide product formation was measured by a secondary chromogenic reaction in which xylenol orange (XO, Sigma-Aldrich, cat. number 39,818-7) reacts with the ferric ions produced from the reaction between the hydroperoxide and ferrous ions. The Fe(III)-XO complex is characterized with red-shifted absorbance at 560 nm. A purified preparation of human 15hLO-2 was supplied by Professor Ted Holman, University of California, Santa Cruz. NIH Molecular Libraries Screening Centers Network [MLSCN] NIH Chemical Genomics Center [NCGC] MLSCN Grant: MH081283-01A1 PI Name: Holman, T.R., University of California, Santa Cruz
Assay Protocol: Buffer: 25 mM Hepes pH 7.5, 0.01% Triton X-100. Reagents/Controls: Buffer in columns 3 and 4 as negative control (no enzyme). Substrate solution: 45 uM arachidonic acid (Sigma-Aldrich, St. Louis, MO) final concentration dispensed throughout the plate. Enzyme: 50 nM 15hLO-2 final concentration in columns 1, 2, 5-48. Column 1 is neutral (100% activity). Column 2 contained pin-transferred titration of NDGA (nordihidroguaiaretic acid, Sigma-Aldrich, N 5023, top concentration 10 mM in DMSO, then 1:2 dilution in duplicate). (Dilution factor: 23 nL into 4 uL.) Chromogenic detection reagent (divalent iron/xylenol orange, Fe-XO): 200 uM xylenol orange plus 300 uM ferrous ammonium sulfate prepared freshly in 50 mM sulfuric acid. Assay Steps: Three uL of enzyme were dispensed to 1536-well Greiner black clear bottom plates. Compounds and controls (23 nL) were transferred via Kalypsys PinTool. The plates were incubated for 15 min at room temperature, and then 1 uL of substrate solution was added to start the reaction. After room temperature incubation for 90 minutes, 4 uL of Fe-XO solution was added to each well followed by a short spin (1000 rpm, 15 sec) and the plates were then incubated for 30 min. The absorbance at 405 and 573 nm were measured using ViewLux (Perkin-Elmer) High-throughput CCD imager and absorbance protocol settings. The 573-to-405 absorbance ratio was used to compute reaction progress.
(In qHTS, concentration-response curves come from the screen itself.)
On to `O=C(Nc1nnc(-c2ccccc2)o1)c1ccc(Cl)cc1`, for which the “activity change, negative = inhibition” value was 19.4% (inactive). As for `CN1CCN(C(c2cccnc2)c2ccc3cccnc3c2O)CC1` (configuration not stated), the “activity change, negative = inhibition” value is 0.164% (inactive). Regarding `COc1ccc(NC(=O)CSc2nc(O)cc(=O)n2-c2ccccc2OC)cc1`, the “activity change, negative = inhibition” value was -4.58% (inactive). The same measure, in the same setting: with `COc1ccc(OC)c(NC(=O)NC2(C(F)(F)F)Oc3ccccc3O2)c1` the figure was -24.4% (inactive); with `O=C(Nc1cccc(F)c1)N1CCCC2(CCN(C(=O)c3ccco3)CC2)C1`, -1.77% (inactive); with `CN(C)CCC(=O)c1ccc(Cl)cc1`, -28.3% (inactive). With `c1csc(C2Nc3cccc4cccc(c34)N2)c1`, the Potency was 12.6 µM (active).

For the compound `Nc1cc(-c2ccncc2)c[nH]c1=O`, the “activity change, negative = inhibition” value is -15.4% (inactive).

Regarding `CCCC(=O)NC(c1ccco1)c1cc(Cl)c2cccnc2c1O` (configuration not stated), the “activity change, negative = inhibition” value was 9.81% (inactive).

Regarding `CCOC(=O)c1c(NC(=O)CN2CCOCC2)sc2c1CCCC2`, the “activity change, negative = inhibition” value is -3.97% (inactive). The same measure, in the same setting: next, `COc1ccccc1-n1c(SCC(=O)Nc2ccc(C)cc2)nc(O)cc1=O`: 0.145% (inactive); `COc1cccc(-c2nc(NC3CCNCC3)c3ccccc3n2)c1`: 11.1% (inactive).

The record behind these values is PubChem BioAssay AID2537 (National Center for Advancing Translational Sciences (NCATS), 2010).
